Among all 310,000 compounds or so, about 17,000 (5.5%) were called active. Entries that show only a call come without a potency. Roughly 11% stayed inconclusive and do not appear here. Many of the other results were omitted from the sample, so actives are more common in it than they were. Values without a mark were called inactive. Calls come from the whole dose curve; as a rule, active = well fitted inhibition curve with a large enough effect; inconclusive = small, poorly fitted or top-dose-only effect, or effect the other way; inactive = no such curve, though single readings can be large or run the other way.
Potency is the fitted concentration of half-maximal effect.

Chain of Nuclear receptor ROR-gamma (Mus musculus) (P51450 whole entry, looked up, the tested form may be a part): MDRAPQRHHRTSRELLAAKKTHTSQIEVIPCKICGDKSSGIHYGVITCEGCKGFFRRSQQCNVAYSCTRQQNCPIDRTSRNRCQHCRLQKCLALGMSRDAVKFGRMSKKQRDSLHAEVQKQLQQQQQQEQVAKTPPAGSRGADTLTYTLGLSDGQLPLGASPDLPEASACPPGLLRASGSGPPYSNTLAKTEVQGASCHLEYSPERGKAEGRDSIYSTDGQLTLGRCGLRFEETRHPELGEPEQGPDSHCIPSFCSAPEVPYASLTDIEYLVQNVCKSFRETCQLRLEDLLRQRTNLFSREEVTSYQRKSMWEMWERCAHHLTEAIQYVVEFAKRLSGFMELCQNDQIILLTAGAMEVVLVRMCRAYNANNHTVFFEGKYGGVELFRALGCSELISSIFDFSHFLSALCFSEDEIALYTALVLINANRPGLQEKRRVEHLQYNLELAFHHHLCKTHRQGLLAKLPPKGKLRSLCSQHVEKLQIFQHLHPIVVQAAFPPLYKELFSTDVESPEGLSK

The target in this assay is Nuclear receptor ROR-gamma (Mus musculus) (UniProt P51450). Kind of assay: qHTS for inhibitors of ROR gamma transcriptional activity. Note: nearly all actives have a fitted effect of over 60% in size. The settings on record: Drosophila S2 Gal4-RORgamma UAS-luciferase reporter, 20 h; series mostly up to 53.6 µM. The source says:
NIH Molecular Libraries Probe Production Network [MLPCN] NIH Chemical Genomics Center [NCGC] MLPCN Grant: R03 DA026211-01 Assay Provider: Dan Littman, New York University Assay Overview: The retinoic acid-related orphan receptor (ROR) gamma is a transcription factor that has a central role in the differentiation of Th17 cells, a subset of T helper cells that secrete the inflammatory cytokines IL-17, IL-17F, and IL-22. Th17 cells have been implicated in graft versus host disease, autoimmune disease and asthma. ROR gamma is induced in naive T helper cells in the presence of TGF-beta combined with IL-6, IL-21, or IL-23, and thereafter directs the expression of the Th17 lineage cytokines. To study the mechanism of action of ROR gamma, an insect cell-based assay was screened. This Drosophila Schneider cell line was stably transfected with two vectors: a gene expressing a fusion of the Gal4 DNA binding domain and ROR gamma transactivation domain under the control of the metallothionine promoter and a Photinus luciferase reporter regulated by the Gal4 binding site enhancer, UAS. […] Small molecule inhibitors of ROR gamma activity are detected by a decrease in luciferase reporter activity.
Assay Protocol Summary: For screening, 600 cells in 4 uL/well were dispensed into white solid 1536-well plates (Grenier) using a solenoid-based dispenser. Following transfer of 23 nL compound or DMSO vehicle by a pin tool, the plates were incubated 1 hr at ambient temperature, and 1 uL/well copper sulfate (700 uM final concentration) was added. The plates were centrifuged 15 s at 1000 RPM and incubated 20 hr at ambient temperature. After addition of 1.5 uL Photinus luciferase detection reagent, the plates were incubated 10 min at ambient temperature and then read by an ViewLux (Perkin Elmer) to detect luminescence. Keywords: NIH Roadmap, MLPCN, MLI, MLSMR, qHTS, NCGC, qHTS, nuclear hormone receptor, retinoic acid-related orphan receptor, ROR gamma
As to `OC(CNCCc1ccc(Cl)cc1Cl)COc1ccccc1` (configuration not stated), the Potency result was “inactive”. Same read-out and setting: to `COc1ccc(CCNC(=O)C(=O)NCC2OCCN2S(=O)(=O)c2ccc(F)cc2)cc1OC` (configuration not stated) belongs “inactive”; to `CC1(C(=O)O)CCC(C(=O)Nc2ccc(Cl)c(Cl)c2)C1(C)C` (configuration not stated), “inactive”; to `O=C(Cn1cc(/C=N/NC(=O)c2cccc(C(F)(F)F)c2)c2ccccc21)Nc1ccc(F)cc1`, 11.2 µM (active).

Turning to `COc1ccc2c(Cl)c(C(=O)NCc3ccco3)sc2c1`, the Potency entry was “inactive”. The same measure, in the same setting: the value for `COc1ccc(NC2CCCN(C(=O)c3ccncc3)C2)cc1` (configuration not stated) was “inactive”. Still for that read-out and setting: to `CC(C)=N/N=C1/NC(=O)C(Cc2ccccc2)S1` (configuration not stated) belongs 2.51 µM (active); to `COc1ccc(/C=C2/S/C(=N/N=C3\CC4CCC3(C)C4(C)C)NC2=O)cc1` (configuration not stated), 10 µM (active); to `O=C(Nc1ccnc(-c2ccncc2)n1)c1cccs1`, “inactive”.

`O=C(NCCc1ccccc1)C1CC1`: the Potency entry was “inactive”. With `O=C(CCNS(=O)(=O)c1cccs1)N1CCN(c2ccc(F)cc2)CC1`, the Potency entry is “inactive”. The same measure, in the same setting: to `COc1ccc(CN2CN(C3CCCC3)CSC2=S)cc1` belongs 7.94 µM (active). Same read-out and setting: the value for `CC(CN1CCC(n2nccc2NC(=O)C2CCCC2)CC1)c1ccccc1` (configuration not stated) was “inactive”; that for `COc1ccc(C)cc1N(C(=O)Cn1nnc(-c2ccc(C)o2)n1)C(C(=O)NC1CCCC1)c1ccncc1` (configuration not stated) was “inactive”; that for `c1ccc(CN=C2Nc3ccccc3CS2)nc1` was 11.2 µM (active). On the same count and under the same terms, to `O=C(Nc1cccc(NC(=O)c2ccc(Br)cc2)c1)c1ccccc1` belongs “inactive”; to `CCOC(=O)c1cccc(NS(=O)(=O)c2c(C(=O)N3CCCCCC3)c(C)n(C)c2C)c1`, “inactive”; to `COc1ccc(N2C(=O)CN=C2Nc2cccc(C)c2C)cc1OC`, “inactive”.

For the molecule `CCOc1cc(/C=C2\C(=N)N3N=C(C)SC3=NC2=O)ccc1OCCOc1ccccc1`, the activity change, negative = inhibition was 26.8% [at 1.91 µM]. With `O=[N+]([O-])c1cccc2ncccc12`, the Potency entry was “inactive”. Same read-out and setting: to `CCOC(=O)c1cccnc1NC(=O)c1ccncc1` belongs “inactive”; to `CC(CC(=O)N1CCN(S(=O)(=O)c2ccccc2)CC1)n1cncn1` (configuration not stated), “inactive”; to `Cc1cccc(NC(=S)Nc2ccc(Cl)c(Cl)c2)c1`, 15.8 µM (active). Turning to `COc1ccc(-c2csc(-c3cccs3)n2)cc1OC`, the Potency entry was “inactive”. For the molecule `O=C(N/N=C/c1ccco1)c1ccc(C(=O)N/N=C/c2ccco2)o1`, the Potency entry is “inactive”.

On to `CCN1CCN(c2cc3nc(C)n(Cc4ccccc4)c(=O)c3cc2NC(=O)c2ccccc2F)CC1`, for which the Potency was 11.2 µM (active). On the same count and under the same terms, to `COc1ccc(CN2CCn3ncc(C(=O)Nc4ccc(Cl)cc4Cl)c3C2=O)cc1` belongs “inactive”; to `Cn1nnnc1SCC(=O)NNC(=O)c1ccc(Br)cc1`, “inactive”; to `COc1cccc(N2CCN(c3ccc4nnc(CCC(=O)N5CCN(C)CC5)n4n3)CC2)c1`, “inactive”.

`O=C(NC(Cc1ccccc1)C(=O)O)/C(=C\c1ccccc1)NC(=O)c1ccco1` (configuration not stated): the Potency result was “inactive”. On the same count and under the same terms, the value for `O=C(c1cc(COc2ccc(F)c(F)c2)on1)N1CCOCC1` was “inactive”; that for `Cc1ccc(N(CC(=O)NC2CCCCC2)C(=O)CCCC(=O)Nc2ccccn2)c(C)c1` was “inactive”; that for `Oc1ccccc1CN1CCN(C(c2ccccc2)c2ccccc2)CC1` was “inactive”. Same read-out and setting: the value for `CCCOc1cccc(C(=O)NCCCNC(=O)c2cccnc2)c1` was “inactive”. For the molecule `C=CCc1cccc(/C=N/NC(=O)COc2ccc(-n3cnnn3)cc2)c1O`, the Potency is 8.91 µM (active).

As to `CC1=CC(C)(C)Nc2ccc(OC(=O)CN3C(=O)C4CCCCC4C3=O)cc21` (configuration not stated), the Potency is 4.47 µM (active). Same read-out and setting: the value for `CCNC(=O)CCc1nc(-c2ccc(C)cc2)no1` was “inactive”.

In the case of `COCCCNc1nc2c(-c3cccc(C)c3)nnn2c2ccc(Cl)cc12`, the Potency result is “inactive”. On the same count and under the same terms, to `Cc1ccccc1CN1CCC(C(=O)Nc2ccc(Oc3cccnc3)cc2)CC1` belongs “inactive”. Same read-out and setting: the value for `COc1ccc2[nH]c(C(=O)N3CCN(C)CC3)c(C)c2c1` was “inactive”; that for `O=C1N/C(=N\N=C\c2ccco2)SC1Cc1ccc(F)cc1` (configuration not stated) was 1 µM (active). On the same count and under the same terms, the value for `Cc1nn(C)cc1CNC(=O)Nc1ccc(Cl)cc1` was “inactive”; that for `Cn1nnc(NC(=S)NC(=O)c2ccccc2)n1` was 3.55 µM (active); that for `Cc1cccc(C(=O)OCC(=O)Nc2ccc(F)cc2)c1` was “inactive”.

On to `CC(C)c1ccc(S(=O)(=O)NC2CCCC2)cc1`, for which the Potency result was “inactive”. `COc1cccc(CNC(=O)c2n[nH]c3ccccc23)c1`: the Potency result is “inactive”. Same read-out and setting: to `CCOc1ccc(NC(=O)CCCCCN2C(=O)[C@@H]3Cc4ccccc4CN3C2=O)cc1` belongs “inactive”. As for `CC(C)c1ccc2c([Si](C)(C)C)c3c(nc2c1)-c1cccc(=O)n1C3`, the Potency result is “inactive”. Turning to `O=C(CCN1CCN(c2ccccc2)CC1)NNC(=S)Nc1ccccc1`, the Potency was 10 µM (active). Same read-out and setting: the value for `O=C(O)CCCn1c(=O)c2cccn2c2ccc(F)cc21` was “inactive”; that for `COc1cc(Cl)ccc1OCc1cc(C(=O)N(C)CCc2c(C)n[nH]c2C)no1` was “inactive”; that for `CCOC(=O)c1ccccc1NS(=O)(=O)c1c(C)nc2sccn2c1=O` was “inactive”.

The values are drawn from PubChem BioAssay AID2551 (National Center for Advancing Translational Sciences (NCATS), 2010).
